The supplement of paper PMC4894684
Counter-ions that a name gives are not always drawn. ± gives the standard deviation of the averaged measurements. Among all 1,000 compounds or so, about 15 (2%) showed an effect of 50% or more. This excerpt belongs to a sample that is enriched for strong results.

Test system: HFF
Assay: uninfected host cell viability relative to vehicle control; higher = less host cell toxicity
Conditions: 5 µM; 72 h; oxygen 21 %

Row | Compound | uninfected host cell viability [%]
1 | CCCn1c(=O)[nH]c2nc(-c3ccc(S(=O)(=O)O)cc3)[nH]c2c1=O | 86.34 ± 0.58
2 | CCCCCCCCCCCCCCCCn1cc[n+](Cc2ccccc2)c1C | 32 ± 6.6
3 | Cc1ccccc1C(=O)c1ccc(Nc2ccc(Br)cc2N)cc1Cl | 84 ± 2.2
4 | O=C(Nc1cc(C(F)(F)F)cc(C(F)(F)F)c1)c1cc(Cl)ccc1O | 46.8 ± 2.5
5 | Cn1cc(/C=C2\C(=O)Nc3cccnc32)c2ccccc21 | 67.8 ± 1.2
6 | CCCCC[C@H](O)/C=C/[C@H]1[C@H](O)CC(=O)[C@@H]1C/C=C\CCCC(=O)O [Prostaglandin E2] | 95.2 ± 2.4
7 | OC(CN1CCC(Cc2ccc(F)cc2)CC1)c1ccc(Cl)cc1 (stereo not drawn) [Eliprodil] | 88.9 ± 1.1
8 | O=C(O)CC/C=C\C[C@H]1CO[C@@H](c2ccccc2Cl)O[C@H]1c1ccccc1O | 98.6 ± 1.1
9 | FC(F)(F)c1cccc(-c2noc(-c3cc(-c4ccccc4)c(C(F)(F)F)s3)n2)c1 | 90.4 ± 2.4
10 | CN1CC(=O)N=C1NC(=O)Nc1cccc(Cl)c1 [Fenobam] | 80.93 ± 0.68
11 | C1CCC2(CC1)CCNCC2 [4,4-Pentamethylenepiperidine hydrochloride] | 84.79 ± 0.68
12 | CCN(c1ccccc1)c1cc(=NC)n(C)c(C)n1 | 92.2 ± 1.3
13 | O=C(NC(NC(=S)Nc1ccc(F)c([N+](=O)[O-])c1)C(Cl)(Cl)Cl)C(c1ccccc1)c1ccccc1 (stereo not drawn) | 86.1 ± 11
14 | c1cc2c3c(c1)c1c(n3CCNC2)CCCC1 [WAY 629 hydrochloride] | 89.6 ± 5.6
15 | O=C1NC(=O)c2cc(Nc3ccccc3)c(Nc3ccccc3)cc21 | 93.23 ± 0.27
16 | CC(=O)NCCc1c(Cc2ccccc2)[nH]c2ccccc12 [Luzindole] | 101 ± 4.8
17 | COc1ccc(-c2nc(-c3ccc(-c4cccc(Cl)c4)o3)[nH]c2-c2ccc(OC)cc2)cc1 [Neurodazine] | 80.3 ± 5.1

Row | Compound | uninfected host cell viability [%]
18 | CC(/C=C/c1cccc(Oc2ccc(F)cc2)c1)N(O)C(N)=O (stereo not drawn) | 82.8 ± 3.7
19 | NCCNC(=O)c1ccc(Cl)cn1 [Lazabemide hydrochloride] | 94.7 ± 1.2
20 | Cc1cc(NC(=O)Nc2ccc(N(C)C)cc2)c2cc(F)cc(F)c2n1 | 85.86 ± 0.3
21 | C=C1C(=O)O[C@@H]2/C=C(\C)CC/C=C(\C)CC[C@@H]12 [Costunolide] | 114 ± 2.7
22 | CN(CCCN1c2ccccc2CCc2ccccc21)CC(=O)c1ccc(Cl)cc1 [Lofepramine] | 89.6 ± 1.2
23 | O=C1C(Cl)=C(NCCN2CCOCC2)C(=O)c2ncccc21 | 34.44 ± 0.16
24 | CCN(CC)CCOc1ccc(Cc2ccccc2)cc1 [DPPE fumarate] | 86.65 ± 0.8
25 | CCC(=O)NC[C@H](Cc1ccc(OCCc2nc(-c3ccccc3)oc2C)cc1)N/C(C)=C\C(=O)c1ccc(C(F)(F)F)cc1 | 102 ± 1.4
26 | O=c1cc(N2CCOCC2)oc2c1ccc1ccccc12 | 82.9 ± 0.9
27 | c1ccc(C(O[C@@H]2CCCN(CCc3ccc4c(c3)OCO4)C2)c2ccccc2)cc1 [Zamifenacin fumarate] | 90.5 ± 1
28 | COc1cc(NC(=O)c2ccccn2)ccc1Cl | 95.9 ± 2.8
29 | CC(C)NCC(O)c1ccc2ccccc2c1 (stereo not drawn) [Pronethalol hydrochloride] | 85.9 ± 2.6
30 | CN1Cc2c(C(=O)OC(C)(C)C)ncn2-c2ccsc2C1=O | 97.9 ± 4.9
31 | Nc1nc2c(nc(Br)n2[C@@H]2O[C@@H]3COP(=O)(O)O[C@H]3[C@H]2O)c(=O)[nH]1 [8-Bromo-cGMP, sodium salt] | 89.8 ± 1.7
32 | CCCCN1CCCC1CNC(=O)c1cc(C#N)c2ccccc2c1OC (stereo not drawn) [Nafadotride] | 84.8 ± 2.4
33 | O=C(Nc1ccccc1)C12CC1C(=NO)c1ccccc1O2 (stereo not drawn) | 96.71 ± 0.12
